Laboratory results reported in PubChem BioAssay (NCI).
This is part of a sample that, as a whole, favours compounds with a hit. Of some 83,000 tested, about 20% had one in any assay.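 Single-dose data. Exposure time 48 hours. Values below 10 considered active.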 Calls of active or inactive are those of the source.

How the values were obtained:
Experiment in all cases: NCI-60 one-dose screen, 48 h (100 = growth as untreated, 0 = no growth, -100 = all killed)
Settings in all cases: 10 µM
[1] = tested on: SK-MEL-2 melanoma
[2] = tested on: EKVX NSCLC
[3] = tested on: SN12C renal
[4] = tested on: UO-31 renal
[5] = tested on: TK-10 renal
[6] = tested on: ACHN renal
[7] = tested on: CAKI-1 renal
[8] = tested on: A498 renal
[9] = tested on: CCRF-CEM leukemia
[10] = tested on: MOLT-4 leukemia

Measured: growth

O=c1c2ccccc2nc(COc2ccccc2)n1/N=C/c1ccc(N2CCOCC2)cc1
inactive: [1] 70.4% | [2] 69.7% | [3] 68% | [4] 69.3% | [5] 81.6% | [6] 60.6% | [7] 51.9% | [8] 78.2% | [9] 97.7% | [10] 117%

O=C(Nc1ccc(Cl)c([N+](=O)[O-])c1)Nc1ccc(Cl)c([N+](=O)[O-])c1
inactive: [1] 30.7% | [2] 17.8% | [5] 48.3% | [8] 20.1% | [9] 14.2% | [10] 21.7%
active: [3] 1.65% | [4] -2.65% | [6] 4.21% | [7] 8.32%

O=c1c2ccccc2nc(COc2ccccc2)n1/N=C/c1ccc(N2CCCC2)cc1
inactive: [1] 104% | [2] 88% | [3] 88.7% | [4] 69.8% | [5] 99.5% | [6] 92.3% | [7] 91.5% | [8] 109% | [9] 78.2% | [10] 78.1%

Cc1ccc(/C=C/C(=O)c2ccc(NC(=O)CSc3nnc(-c4c[nH]c5ccccc45)n3-c3ccccc3)cc2)c(C)c1
inactive: [1] 87.7% | [2] 63.7% | [3] 27.1% | [4] 65.9% | [5] 73.4% | [6] 59.5% | [7] 66.9% | [8] 106% | [9] 83.1% | [10] 43.6%

O=C1Nc2ccc(Cl)cc2/C1=C/c1cccc(OCc2ccccn2)c1
active: [1] -50.6% | [3] -50.6% | [4] 8.26% | [6] -40.3% | [7] -7.95% | [9] -23.1% | [10] 4.5%
inactive: [2] 10.7% | [5] 10.5% | [8] 95%

Cc1nc(Nc2nc(C)c3ccc(OCCN4CCOCC4)cc3n2)[nH]c(=O)c1C
active: [1] -90.3% | [2] -3.4% | [3] -10.4% | [4] -63.8% | [6] -50.2% | [7] -38.4% | [8] -79% | [9] -7.55% | [10] 1.13%
inactive: [5] 17.6%

CN1C(=O)/C(=C/c2ccc3ncsc3c2)NC1=NC12CC3CC(CC(O)(C3)C1)C2
inactive: [2] 12.3% | [5] 39.2%
active: [1] -82.3% | [3] 4.63% | [4] -0.057% | [6] 0.736% | [7] 8.2% | [8] -10.5% | [9] 5.06% | [10] 4.59%

O=C(N=Nc1c(O)[nH]c2ccc(Br)cc12)c1ccc2nc(-c3ccccc3)[nH]c2c1
active: [1] -89.7% | [2] -4.61% | [3] -94.4% | [5] -25.5% | [6] -47.3% | [8] -55.3% | [9] -16% | [10] -29%
inactive: [4] 27.3% | [7] 16.8%

O=C1CCC(N2Cc3cc(CC(=O)Nc4ccc(N5CCCCC5)cc4)ccc3C2=O)C(=O)N1 (stereo not given)
active: [10] -7.39%
inactive: [1] 74.7% | [2] 83.4% | [3] 46.7% | [4] 21% | [5] 67.5% | [6] 92.4% | [7] 87.6% | [8] 12.7% | [9] 16.9%

COc1ccc(-c2cc(C(=O)N=Nc3c(O)[nH]c4ccc(Br)cc34)c3ccccc3n2)cc1
inactive: [1] 122% | [2] 44.4% | [4] 43.2% | [5] 97.8% | [6] 24.5% | [7] 57.1% | [8] 143% | [9] 18.9%
active: [3] 5.56% | [10] 4.15%

CCN1CCN(Cc2ccc(NC(=O)c3cccc(-n4cc(-c5ccc(NC(C)=O)nc5)nn4)c3)cc2C(F)(F)F)CC1
inactive: [1] 106% | [2] 105% | [3] 95.9% | [4] 107% | [5] 149% | [6] 109% | [7] 88.9% | [8] 213% | [9] 39.2% | [10] 80.3%

O=C(NO)c1ccc(Cn2ccc3c(NCc4ccccc4)ncnc32)cc1
active: [1] -2.65% | [4] 4.26% | [5] -7.3% | [6] 0.241% | [7] 2.72% | [8] -20.1% | [9] 8.45% | [10] 3.81%
inactive: [2] 21.4% | [3] 13.9%

COC(=O)CC1CC1C1Cc2c(nc(N(C)S(C)(=O)=O)nc2C(C)C)-c2ccc(F)cc21 (stereo not given)
inactive: [1] 80.9% | [2] 87% | [3] 94.9% | [4] 71.5% | [5] 114% | [6] 86.6% | [7] 52.1% | [8] 117% | [9] 61.5% | [10] 38.6%

COc1cnc2c(c1)C(=O)c1c-2n(CCCNCCO)c(=O)c2cc(OC)c(OC)cc12
inactive: [1] 104% | [2] 87.9% | [3] 18.4% | [4] 34% | [5] 101% | [7] 12% | [8] 101% | [9] 12.8% | [10] 12.8%
active: [6] 3.42%

Cc1ccc(CSc2nc(-c3ccc(F)cc3)c(C#N)c(=O)[nH]2)cc1
inactive: [1] 103% | [2] 99.6% | [3] 102% | [4] 96.2% | [5] 93.5% | [6] 100% | [7] 92.5% | [8] 99.3% | [9] 94.7% | [10] 88.4%

COc1cc(/C=C/C(=O)c2ccc(F)cc2)ccc1Oc1nc(Nc2ccc(F)cc2)nc(N(C)C)n1
inactive: [1] 61% | [2] 50.1% | [3] 60.1% | [4] 47.1% | [5] 99.4% | [6] 50.9% | [7] 58% | [8] 86.5% | [9] 15.2%
active: [10] 1.46%

Cc1ccc(-c2nc(Nc3ccc(C)c(S(N)(=O)=O)c3)c3ccccc3n2)cc1
inactive: [1] 118% | [2] 81.1% | [3] 69% | [4] 85.9% | [5] 120% | [6] 64.1% | [7] 91% | [8] 106% | [9] 85.1% | [10] 71.5%

O=C(Cc1ccc2c(c1)CN(C1CCC(=O)NC1=O)C2=O)NCCc1ccccc1 (stereo not given)
active: [3] 8.84% | [4] -10.4% | [8] 1.53% | [10] -13.2%
inactive: [1] 26% | [2] 67.2% | [5] 45.8% | [6] 48.9% | [7] 63.6% | [9] 10.6%

COc1ccc(-c2ccc(/C=N/NC(=O)c3[nH]c4ccc(Br)cc4c3-c3ccccc3)o2)cc1
inactive: [1] 34.3% | [2] 60.1% | [3] 35% | [4] 43.9% | [5] 88.4% | [6] 30.9% | [7] 28.4% | [8] 73.9% | [9] 10.5% | [10] 20.9%

O=C(CNc1nc(-c2ccccc2)cs1)Nc1ccc([N+](=O)[O-])cc1
active: [2] 9.52% | [4] -74.3% | [5] -58% | [6] -15.8% | [7] 7.15%
inactive: [1] 31.1% | [3] 16.9% | [8] 109% | [9] 14.3% | [10] 15.7%

CN(C)c1ccc(/C=C/C(=O)c2ccc(NC(=O)CN3C(=O)NC(C)(c4ccccc4)C3=O)cc2)cc1 (stereo not given)
inactive: [1] 76.5% | [2] 66.4% | [3] 73.4% | [4] 57.7% | [5] 97.3% | [6] 59.8% | [7] 66.4% | [8] 85.5% | [9] 53.1% | [10] 36.6%

COc1cccc2nc(Nc3ccc(F)c(NC(=O)c4ccc(CN5CCN(C)CC5)c(C(F)(F)F)c4)c3)ccc12
inactive: [1] 14.6% | [2] 13% | [3] 26.8% | [5] 50.3% | [8] 77%
active: [4] 5.08% | [6] 0.664% | [7] -2.36% | [9] -3% | [10] -16.5%

CCCCSc1nc(Nc2ccc(/C(C)=N/NC(N)=S)cc2)c(C#N)c(-c2ccc(OC)cc2)n1
inactive: [1] 104% | [2] 79.4% | [6] 55.2% | [7] 51.6% | [8] 32.2% | [9] 86.2% | [10] 67.7%
active: [3] 7.27% | [4] -19.7% | [5] -0.624%

O=C(CSc1nnc(-c2ccc3nc(-c4ccccc4)[nH]c3c2)o1)Nc1ccc(Cl)cc1
inactive: [1] 45% | [2] 48.6% | [3] 46.1% | [4] 40.1% | [5] 55% | [6] 29.5% | [7] 30.5% | [8] 101% | [9] 13.7%
active: [10] 7.63%

[2H]C([2H])([2H])Oc1ccc2ncc(C#Cc3cncc(C(=O)Nc4ccc(CN5CCN(C)CC5)c(C(F)(F)F)c4)c3)n2n1
active: [1] -92.7% | [2] -60% | [3] -78.2% | [4] -85.2% | [5] -53.4% | [6] -88.9% | [7] -78.7% | [8] -50.6% | [9] 0.607% | [10] -13.6%

COc1cc(-c2nc3cc(Cl)c(Cl)cc3[nH]2)ccc1OCc1nnc(-c2ccc(Br)cc2)o1
inactive: [2] 14.3%
active: [1] 0.585% | [3] -39.2% | [4] -91.1% | [5] -43.4% | [6] -100% | [7] -76.6% | [8] -86.5% | [9] 7.7% | [10] -7.63%

Cc1ccc(F)cc1N/C=c1\s/c(=C(\C#N)C(=O)Nc2ccccc2)n(-c2ccccc2)c1=O
inactive: [1] 94.7% | [2] 86.7% | [3] 46.9% | [4] 45.5% | [5] 84.4% | [7] 19.8% | [9] 84.7% | [10] 90.3%
active: [6] -20.1% | [8] -16.7%
